Reference: paper PMC7862700, “An all-to-all approach to the identification of sequence-specific readers for epigenetic DNA modifications on cytosine”

Key:
Assay in all cases: DAPPL (digital affinity profiling via proximity ligation, sequencing); 10 mM Tris-HCl pH 7.5, 50 mM NaCl, 1 mM DTT, 4% glycerol, room temperature, 30 min; GST-TFs on glutathione beads, 16-mer random dsDNA library, 0.1% formaldehyde crosslink after washing; high values mean tight binding
Conditions in all cases: protein: recombinant; tags: N-terminal GST; dsDNA, one strand shown
FEV = biological target: T1, FEV (Homo sapiens, UniProt Q99581 1-238)
T1 sequence: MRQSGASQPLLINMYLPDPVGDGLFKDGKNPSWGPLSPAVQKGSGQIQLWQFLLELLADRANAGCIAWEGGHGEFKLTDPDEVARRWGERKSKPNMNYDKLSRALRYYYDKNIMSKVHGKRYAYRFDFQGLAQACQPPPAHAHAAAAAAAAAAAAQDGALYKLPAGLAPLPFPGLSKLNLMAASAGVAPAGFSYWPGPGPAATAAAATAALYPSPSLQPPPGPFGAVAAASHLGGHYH
Procedure, shortened: (§1)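 GST fusions of human transcription factors were expressed in yeast and captured with glutathione beads. Once given DNA barcodes and pooled alongside a tag-only sample, they were incubated for 30 min at room temperature with 200 nmole of a random double-stranded 16-mer DNA library in Tris/NaCl/DTT/glycerol buffer, then washed, crosslinked (0.1% formaldehyde), proximity-ligated, PCR-amplified and sequenced on an Illumina NextSeq500. The binding signal of each hexamer is its read frequency for a factor divided by its frequency for the tag-only sample.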

ETV5 = ETV5 (Homo sapiens, UniProt P41161 1-510)
Chain of ETV5 (P41161 whole entry): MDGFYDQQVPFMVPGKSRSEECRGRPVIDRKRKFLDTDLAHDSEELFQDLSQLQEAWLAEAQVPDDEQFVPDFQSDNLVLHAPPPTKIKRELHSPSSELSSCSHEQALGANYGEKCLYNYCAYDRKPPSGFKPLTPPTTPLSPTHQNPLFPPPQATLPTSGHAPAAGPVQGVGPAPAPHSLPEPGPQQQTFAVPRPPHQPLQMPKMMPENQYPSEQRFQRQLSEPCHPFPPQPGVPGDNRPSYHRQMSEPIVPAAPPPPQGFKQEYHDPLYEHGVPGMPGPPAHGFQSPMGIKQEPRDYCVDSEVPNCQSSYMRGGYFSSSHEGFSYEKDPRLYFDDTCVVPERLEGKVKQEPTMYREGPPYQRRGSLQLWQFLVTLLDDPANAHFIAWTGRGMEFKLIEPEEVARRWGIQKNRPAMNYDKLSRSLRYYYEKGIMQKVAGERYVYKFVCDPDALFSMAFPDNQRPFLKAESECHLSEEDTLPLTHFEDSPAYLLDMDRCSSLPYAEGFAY
Procedure, shortened: as §1

SPIC = biological target: T2, SPIC (Homo sapiens, UniProt Q8N5J4 1-248)
T2 sequence: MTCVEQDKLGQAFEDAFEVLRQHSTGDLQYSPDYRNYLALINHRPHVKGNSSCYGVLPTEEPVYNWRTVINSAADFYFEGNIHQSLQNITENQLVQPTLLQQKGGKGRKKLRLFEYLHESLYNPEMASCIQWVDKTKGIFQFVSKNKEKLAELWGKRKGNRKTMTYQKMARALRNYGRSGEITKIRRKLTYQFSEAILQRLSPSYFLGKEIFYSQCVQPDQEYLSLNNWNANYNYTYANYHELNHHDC
Procedure, shortened: as §1

ELF4 = ELF4 (Homo sapiens, UniProt Q99607 1-663)
Chain of ELF4 (Q99607 whole entry): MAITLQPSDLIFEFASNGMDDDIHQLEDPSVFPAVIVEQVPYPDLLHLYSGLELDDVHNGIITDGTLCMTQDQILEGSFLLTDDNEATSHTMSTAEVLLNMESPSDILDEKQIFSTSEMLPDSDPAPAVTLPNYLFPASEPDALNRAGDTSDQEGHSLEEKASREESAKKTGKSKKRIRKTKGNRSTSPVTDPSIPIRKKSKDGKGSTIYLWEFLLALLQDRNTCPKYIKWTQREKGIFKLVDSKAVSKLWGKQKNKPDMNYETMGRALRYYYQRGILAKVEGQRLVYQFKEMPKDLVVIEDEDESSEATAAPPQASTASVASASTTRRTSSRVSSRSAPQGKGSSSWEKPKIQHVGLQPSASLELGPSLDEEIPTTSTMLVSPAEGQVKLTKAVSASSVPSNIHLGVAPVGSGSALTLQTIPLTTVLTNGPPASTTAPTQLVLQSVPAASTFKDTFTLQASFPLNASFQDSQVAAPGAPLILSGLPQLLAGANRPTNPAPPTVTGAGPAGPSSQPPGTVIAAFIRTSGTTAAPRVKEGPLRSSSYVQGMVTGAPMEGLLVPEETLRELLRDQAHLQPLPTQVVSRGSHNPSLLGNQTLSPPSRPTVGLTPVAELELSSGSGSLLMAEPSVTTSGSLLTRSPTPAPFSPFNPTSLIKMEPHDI
Procedure, shortened: as §1

ELK4 = biological target: T3, ELK4 (Homo sapiens, UniProt P28324-2 1-405)
T3 sequence: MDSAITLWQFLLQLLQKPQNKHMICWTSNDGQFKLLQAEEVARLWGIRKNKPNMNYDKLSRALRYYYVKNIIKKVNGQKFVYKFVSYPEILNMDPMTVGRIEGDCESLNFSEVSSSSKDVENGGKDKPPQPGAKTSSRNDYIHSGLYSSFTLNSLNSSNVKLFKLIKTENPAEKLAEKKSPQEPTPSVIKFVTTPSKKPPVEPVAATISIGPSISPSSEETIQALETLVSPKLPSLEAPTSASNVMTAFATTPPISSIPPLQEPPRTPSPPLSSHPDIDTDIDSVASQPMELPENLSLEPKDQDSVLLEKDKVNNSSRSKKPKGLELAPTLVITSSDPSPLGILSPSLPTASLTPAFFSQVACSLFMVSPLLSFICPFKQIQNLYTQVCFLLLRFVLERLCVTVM
Procedure, shortened: as §1

ETV2 = biological target: T4, ETV2 (Homo sapiens, UniProt O00321 1-342)
T4 sequence: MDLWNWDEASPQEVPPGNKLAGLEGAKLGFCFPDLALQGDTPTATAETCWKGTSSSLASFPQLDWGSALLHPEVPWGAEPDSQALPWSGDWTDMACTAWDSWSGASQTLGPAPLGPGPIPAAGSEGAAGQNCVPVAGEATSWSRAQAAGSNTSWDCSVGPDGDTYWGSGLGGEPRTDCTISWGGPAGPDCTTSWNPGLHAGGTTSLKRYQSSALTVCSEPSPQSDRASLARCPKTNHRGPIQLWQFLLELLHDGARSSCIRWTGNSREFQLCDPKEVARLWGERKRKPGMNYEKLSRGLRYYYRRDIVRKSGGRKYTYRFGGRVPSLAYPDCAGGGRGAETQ
Procedure, shortened: as §1

ELF3 = biological target: T5, ELF3 (Homo sapiens, UniProt P78545 1-371)
T5 sequence: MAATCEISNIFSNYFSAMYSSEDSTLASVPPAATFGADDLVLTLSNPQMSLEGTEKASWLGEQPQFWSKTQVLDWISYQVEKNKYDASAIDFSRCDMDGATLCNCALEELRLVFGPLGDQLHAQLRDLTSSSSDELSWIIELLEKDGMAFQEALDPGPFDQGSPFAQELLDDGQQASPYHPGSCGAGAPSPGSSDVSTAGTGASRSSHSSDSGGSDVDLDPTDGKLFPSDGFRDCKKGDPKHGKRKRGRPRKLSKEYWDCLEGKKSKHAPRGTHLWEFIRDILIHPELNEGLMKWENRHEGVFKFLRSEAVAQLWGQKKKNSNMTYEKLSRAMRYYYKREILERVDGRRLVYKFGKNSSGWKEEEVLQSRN
Procedure, shortened: as §1

ETV1 = ETV1 (Homo sapiens, UniProt P50549 1-477)
Chain of ETV1 (P50549 whole entry): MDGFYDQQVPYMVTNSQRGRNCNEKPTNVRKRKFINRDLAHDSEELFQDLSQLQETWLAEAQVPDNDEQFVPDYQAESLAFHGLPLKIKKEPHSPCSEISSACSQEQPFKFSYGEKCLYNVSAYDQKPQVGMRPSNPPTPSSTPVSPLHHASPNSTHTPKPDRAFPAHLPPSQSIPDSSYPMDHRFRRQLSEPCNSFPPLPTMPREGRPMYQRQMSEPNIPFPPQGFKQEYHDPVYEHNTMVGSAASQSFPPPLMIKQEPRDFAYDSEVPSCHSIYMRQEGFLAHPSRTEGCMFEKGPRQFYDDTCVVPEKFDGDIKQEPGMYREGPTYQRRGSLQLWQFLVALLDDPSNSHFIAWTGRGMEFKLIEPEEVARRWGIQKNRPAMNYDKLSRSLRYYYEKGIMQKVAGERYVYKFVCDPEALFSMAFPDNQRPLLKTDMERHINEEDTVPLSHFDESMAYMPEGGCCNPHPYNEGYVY
Procedure, shortened: as §1

ERF = biological target: T6, ERF (Homo sapiens, UniProt P50548 1-548)
T6 sequence: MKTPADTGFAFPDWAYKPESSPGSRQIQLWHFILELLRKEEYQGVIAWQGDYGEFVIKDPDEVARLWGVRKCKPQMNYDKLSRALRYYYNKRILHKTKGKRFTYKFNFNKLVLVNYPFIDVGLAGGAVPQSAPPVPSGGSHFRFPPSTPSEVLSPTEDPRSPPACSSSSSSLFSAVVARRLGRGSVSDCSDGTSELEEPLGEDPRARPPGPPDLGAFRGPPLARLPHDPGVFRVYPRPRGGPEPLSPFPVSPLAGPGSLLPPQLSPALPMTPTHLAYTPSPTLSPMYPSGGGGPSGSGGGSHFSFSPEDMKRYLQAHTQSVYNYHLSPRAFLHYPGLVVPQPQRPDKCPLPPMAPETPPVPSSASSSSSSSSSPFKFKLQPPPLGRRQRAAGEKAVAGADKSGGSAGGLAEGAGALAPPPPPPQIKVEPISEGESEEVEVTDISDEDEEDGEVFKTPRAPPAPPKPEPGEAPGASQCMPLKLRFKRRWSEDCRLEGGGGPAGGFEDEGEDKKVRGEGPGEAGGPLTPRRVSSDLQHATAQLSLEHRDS
Procedure, shortened: as §1

ETV3L = biological target: T7, ETV3L (Homo sapiens, UniProt Q6ZN32 1-361)
T7 sequence: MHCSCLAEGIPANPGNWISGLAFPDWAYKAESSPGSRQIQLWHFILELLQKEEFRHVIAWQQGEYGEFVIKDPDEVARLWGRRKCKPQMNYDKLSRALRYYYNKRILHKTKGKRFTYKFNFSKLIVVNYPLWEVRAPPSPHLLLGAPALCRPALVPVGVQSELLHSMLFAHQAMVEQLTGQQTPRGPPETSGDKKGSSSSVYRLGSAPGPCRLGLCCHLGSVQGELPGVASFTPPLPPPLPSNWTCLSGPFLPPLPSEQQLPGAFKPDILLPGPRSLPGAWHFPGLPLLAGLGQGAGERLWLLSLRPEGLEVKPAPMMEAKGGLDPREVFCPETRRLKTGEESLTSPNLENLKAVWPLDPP
Procedure, shortened: as §1

ETS2 = biological target: T8, ETS2 (Homo sapiens, UniProt P15036 1-469)
T8 sequence: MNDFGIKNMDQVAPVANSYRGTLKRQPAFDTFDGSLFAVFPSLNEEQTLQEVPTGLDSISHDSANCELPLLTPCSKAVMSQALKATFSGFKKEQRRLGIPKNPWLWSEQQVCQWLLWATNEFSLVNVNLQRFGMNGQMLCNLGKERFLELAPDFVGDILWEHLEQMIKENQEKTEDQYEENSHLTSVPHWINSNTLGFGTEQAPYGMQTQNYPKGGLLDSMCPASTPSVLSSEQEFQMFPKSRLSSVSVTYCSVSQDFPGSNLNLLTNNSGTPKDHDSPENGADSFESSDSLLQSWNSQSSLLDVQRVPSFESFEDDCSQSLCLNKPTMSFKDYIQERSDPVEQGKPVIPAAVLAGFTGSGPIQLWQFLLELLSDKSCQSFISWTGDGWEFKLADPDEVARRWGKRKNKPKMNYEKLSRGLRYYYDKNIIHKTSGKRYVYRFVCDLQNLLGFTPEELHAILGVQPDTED
Procedure, shortened: as §1

SPDEF = biological target: T9, SPDEF (Homo sapiens, UniProt O95238 1-335)
T9 sequence: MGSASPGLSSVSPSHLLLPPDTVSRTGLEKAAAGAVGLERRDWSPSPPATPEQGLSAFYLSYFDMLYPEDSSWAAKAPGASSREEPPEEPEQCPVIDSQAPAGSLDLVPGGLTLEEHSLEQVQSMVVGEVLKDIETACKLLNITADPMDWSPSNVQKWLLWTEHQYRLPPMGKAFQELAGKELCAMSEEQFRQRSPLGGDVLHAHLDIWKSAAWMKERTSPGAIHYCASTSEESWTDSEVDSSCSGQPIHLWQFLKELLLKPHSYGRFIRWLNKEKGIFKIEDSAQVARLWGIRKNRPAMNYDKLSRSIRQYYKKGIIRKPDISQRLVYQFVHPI
Procedure, shortened: as §1

ETV7 = biological target: T10, ETV7 (Homo sapiens, UniProt Q9Y603 1-341)
T10 sequence: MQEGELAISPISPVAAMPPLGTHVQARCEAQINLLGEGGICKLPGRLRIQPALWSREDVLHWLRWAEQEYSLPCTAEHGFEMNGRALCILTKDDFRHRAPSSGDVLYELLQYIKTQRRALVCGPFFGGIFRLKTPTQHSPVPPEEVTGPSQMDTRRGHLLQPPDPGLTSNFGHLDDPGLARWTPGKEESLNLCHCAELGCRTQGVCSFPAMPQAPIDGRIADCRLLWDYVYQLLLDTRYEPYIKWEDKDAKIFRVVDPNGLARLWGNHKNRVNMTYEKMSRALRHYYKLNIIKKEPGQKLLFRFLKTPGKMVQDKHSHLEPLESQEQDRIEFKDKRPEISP
Procedure, shortened: as §1

ELF5 = biological target: T11, ELF5 (Homo sapiens, UniProt Q9UKW6-2 1-255)
T11 sequence: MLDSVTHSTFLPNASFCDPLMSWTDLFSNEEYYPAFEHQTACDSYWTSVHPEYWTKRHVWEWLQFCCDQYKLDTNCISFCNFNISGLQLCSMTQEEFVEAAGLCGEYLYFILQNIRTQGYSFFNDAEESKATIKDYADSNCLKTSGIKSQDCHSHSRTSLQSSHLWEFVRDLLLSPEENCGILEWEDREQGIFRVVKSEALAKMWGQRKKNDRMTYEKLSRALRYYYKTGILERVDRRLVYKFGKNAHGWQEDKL
Procedure, shortened: as §1

ETV3 = biological target: T12, ETV3 (Homo sapiens, UniProt P41162-2 1-143)
T12 sequence: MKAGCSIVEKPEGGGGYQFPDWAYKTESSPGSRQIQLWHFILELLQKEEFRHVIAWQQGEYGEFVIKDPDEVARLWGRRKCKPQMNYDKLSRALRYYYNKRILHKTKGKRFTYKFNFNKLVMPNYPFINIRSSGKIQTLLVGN
Procedure, shortened: as §1

ETV6 = ETV6 (Homo sapiens, UniProt P41212 1-452)
Chain of ETV6 (P41212 whole entry): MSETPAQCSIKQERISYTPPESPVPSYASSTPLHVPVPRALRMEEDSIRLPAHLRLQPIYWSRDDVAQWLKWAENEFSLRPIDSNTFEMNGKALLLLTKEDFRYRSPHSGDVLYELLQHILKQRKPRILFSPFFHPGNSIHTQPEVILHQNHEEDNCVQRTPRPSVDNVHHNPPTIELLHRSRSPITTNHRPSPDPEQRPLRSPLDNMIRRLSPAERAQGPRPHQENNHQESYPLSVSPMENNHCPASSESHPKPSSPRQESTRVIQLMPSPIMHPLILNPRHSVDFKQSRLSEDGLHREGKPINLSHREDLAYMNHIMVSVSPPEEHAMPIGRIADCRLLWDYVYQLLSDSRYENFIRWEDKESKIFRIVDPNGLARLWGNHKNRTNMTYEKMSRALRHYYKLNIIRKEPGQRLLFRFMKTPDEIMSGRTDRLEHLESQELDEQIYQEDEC
Procedure, shortened: as §1

Sequence | binding signal (FEV) | binding signal (ETV5) | binding signal (SPIC) | binding signal (ELF4) | binding signal (ELK4) | binding signal (ETV2) | binding signal (ELF3) | binding signal (ETV1) | binding signal (ERF) | binding signal (ETV3L) | binding signal (ETS2) | binding signal (SPDEF) | binding signal (ETV7) | binding signal (ELF5) | binding signal (ETV3) | binding signal (ETV6)
ACTGAC | 1.26 fold enrichment (6-mer frequency, TF over GST control) | 1.19 fold enrichment (6-mer frequency, TF over GST control) | 1.24 fold enrichment (6-mer frequency, TF over GST control) | 1.23 fold enrichment (6-mer frequency, TF over GST control) | 1.11 fold enrichment (6-mer frequency, TF over GST control) | 1.3 fold enrichment (6-mer frequency, TF over GST control) | 1.14 fold enrichment (6-mer frequency, TF over GST control) | 1.25 fold enrichment (6-mer frequency, TF over GST control) | 1.18 fold enrichment (6-mer frequency, TF over GST control) | 1.19 fold enrichment (6-mer frequency, TF over GST control) | 1.32 fold enrichment (6-mer frequency, TF over GST control) | 1.18 fold enrichment (6-mer frequency, TF over GST control) | 1.26 fold enrichment (6-mer frequency, TF over GST control) | 1.21 fold enrichment (6-mer frequency, TF over GST control) | 1.21 fold enrichment (6-mer frequency, TF over GST control) | 1.19 fold enrichment (6-mer frequency, TF over GST control)
GCTACA | 1.22 fold enrichment (6-mer frequency, TF over GST control) | 1.18 fold enrichment (6-mer frequency, TF over GST control) | 1.33 fold enrichment (6-mer frequency, TF over GST control) | 1.18 fold enrichment (6-mer frequency, TF over GST control) | 1.24 fold enrichment (6-mer frequency, TF over GST control) | 1.17 fold enrichment (6-mer frequency, TF over GST control) | 1.27 fold enrichment (6-mer frequency, TF over GST control) | 1.13 fold enrichment (6-mer frequency, TF over GST control) | 1.2 fold enrichment (6-mer frequency, TF over GST control) | 1.29 fold enrichment (6-mer frequency, TF over GST control) | 1.17 fold enrichment (6-mer frequency, TF over GST control) | 1.25 fold enrichment (6-mer frequency, TF over GST control) | 1.18 fold enrichment (6-mer frequency, TF over GST control) | 1.19 fold enrichment (6-mer frequency, TF over GST control) | 1.17 fold enrichment (6-mer frequency, TF over GST control) | 1.17 fold enrichment (6-mer frequency, TF over GST control)
